Bioassay records from PubChem BioAssay.
Pf growth 96h – P. falciparum growth inhibition at 96 hour, primary screen for plastid delayed-death inhibitors; P. falciparum luciferase reporter growth, 96 h; Potency, µM (highest dose often 28.7 µM), for inactives: at the highest dose activity change, negative = inhibition, usual class: inhibitors; hit rate 6.9% among 320,000; note: % is set by controls: 0 for no effect and ±100 for the full control effect
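Erythrocytes infected with luciferase-expressing P. falciparum were dispensed at 2% hematocrit and 0.05% parasitemia (final), then incubated with compounds 96 hours at 37 C in 5% CO2. Luminescence after detection reagent addition reported growth.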
Pf growth 48h – inhibits P. falciparum growth in the first generation, 48 h; Potency, µM (series often up to 28.7 µM), for the others: at the top dose activity change, negative = inhibition, actives largely listed as inhibitors; hit rate 5.9% among 310,000; P. falciparum luciferase growth in erythrocytes, 48 h; AID 504832; note: % is set by controls: 0 for no effect and ±100 for the full control effect
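A one-generation exposure of luciferase-tagged malaria parasites in RPMI 1640/Albumax erythrocyte culture, 37 C and 5% CO2. Inhibition is inferred from decreased luminescence after adding detection reagent.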
SARS PLpro yeast – blocks SARS-CoV papain-like protease in a yeast assay. S. cerevisiae expressing SARS-CoV PLpro, growth rescue. Potency, µM (doses to about 32.9 µM), inactives show at the highest dose activity, positive = growth rescue, hits mostly activators. hit rate 0.19% among 330,000; calls by dose curve; note: 0% is about no effect; nearly all actives have a fitted effect of over 55% in size
Sm TGR block – inhibitors of Schistosoma mansoni thioredoxin glutathione reductase. Potency, µM (doses to about 114 µM), for inactives: at the top dose activity change, negative = inhibition, actives largely listed as inhibitors. Q962Y6. purified TGR, DTNB reduction, TNB absorbance 405 nm. AID 485364. hit rate 3% among 360,000; note: % is set by controls: 0 for no effect and ±100 for the full control effect; nearly all actives have a fitted effect of over 60% in size
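TGR 20 nM + NADPH 100 uM (dispensed conc.), cpd preinc 15 min RT; start with NADPH (500 uM addition) then DTNB (15 mM addition). Kinetic TNB absorbance, 405 nm filter. Four-parameter Hill fit across titration.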
Numbers without * were called inactive; ? = inconclusive; . = no result shown; [ ] = another dose, or the depositor's remark. A selection: hits, their analogues and other compounds. The true share with any hit is near 12%. Unless noted, calls come from the whole dose curve; as a rule, active = well fitted curve in the direction sought with a large enough effect; inconclusive = small, poorly fitted or top-dose-only effect, or another doubt; inactive = no such curve, though single readings can be large; an effect the other way counts as inactive or inconclusive. Potency is the fitted concentration of half-maximal effect.

SMILES | Pf growth 96h | Pf growth 48h | SARS PLpro yeast | Sm TGR block
O=C(NCC(c1ccco1)S(=O)(=O)c1cccs1)c1c(F)cccc1F (stereo unspecified) | . | . | . | 0.708µM*
CC(C)n1nnc(-c2ccc(OCc3ccccc3F)cc2)n1 | 8.28µM* | 29.1% | -6.8% | -5.5%
Cc1ccc(NC2=C(Cl)C(=O)OC2OC(=O)c2ccco2)cc1 (stereo unspecified) | -18.4% | . | 1.5% | 14.1µM*
CN(C)CCn1nnnc1SCC1=C(C(=O)O)N2C(=O)[C@@H](NC(=O)Cc3csc(N)n3)[C@@H]2SC1 | 6.42µM* | ? | . | .
CCn1c(Cc2cccn2C)nnc1SCC(=O)c1ccc(C)cc1 | 14.7µM* | 13.1µM* | -6.8% | -23.9%
Cn1c(=O)cc(OCCCC(=O)NCc2ccco2)c2ccccc21 | 11.7µM* | -2.3% | 4.0% | 39.8µM*
O=C(CCC1CCCCC1)NCCN1C2=NC[C@@H](Cc3ccccc3)N2C[C@H]1Cc1ccc(O)cc1 | 2.33µM* | ? | 0.5% | -33.5%
CCCCn1c(SCC(=O)Nc2ccc(C)c(S(=O)(=O)N3CCOCC3)c2)nnc1C(CC)N(C)C (stereo unspecified) | -9.2% | ? | -10.4% | -13.5%
CN(Cc1ccccc1)C(=C(Cl)Cl)C(=C1NCCN1)[N+](=O)[O-] | -14.4% | -5.5% | -2.6% | 35.5µM*
CCCCCOc1ccc(C(=O)NCC2(c3ccccc3)CCOCC2)cc1 | ? | 13.1µM* | -34.0% | -21.7%
O=C(Nc1c2c(nn1-c1ccc(F)cc1)CS(=O)(=O)C2)c1ccc(Br)o1 | ? | 11.7µM* | 3.8% | -4.0%
COc1ccc(-c2nc3sc(CCNC(=O)c4cc(OC)c(OC)c(OC)c4)c(C)n3n2)cc1 | . | . | . | 11.4%
COc1cc(/C=C/c2nc(C#N)c(NC(C)c3ccccc3)o2)cc(OC)c1OC (stereo unspecified) | . | . | . | -4.7%
CNC(=S)NNC(=O)c1sccc1OCc1ccc(C)cc1 | 22.9% | 37.1% | -0.5% | -18.3%
O=c1[nH]c(NCc2ccccc2)nc2c1CCC2 | 14.7µM* | -20.5% | 8.8% | -12.4%
CCOc1ccc(CCNC(=O)c2cccc(S(=O)(=O)N3CCN(C(C)=O)CC3)c2)cc1OCC | -16.0% | ? | 3.8% | -19.5%
CCOC(=O)C(NC(=O)CCl)(Nc1sc(C)c(CC)c1C#N)C(F)(F)F (stereo unspecified) | ? | ? | 7.2% | 15.8µM*
CN(C)c1ccc(C(CNC(=O)Cc2ccc(Cl)cc2)N2CCOCC2)cc1 (stereo unspecified) | . | . | . | -1.9%
CCOC(=O)c1c(-c2ccccc2)csc1NC(=O)CSc1ccccc1 | 15.4% | ? | -6.8% | -11.8%
COc1ccccc1CN1CC(C(=O)N(C)CCc2nc3ccc(F)cc3[nH]2)CCC1=O (stereo unspecified) | 10.4µM* | -12.1% | 4.0% | 5.2%
O=C(NCCN1CCCCCC1)C1CCCN1S(=O)(=O)c1cccc2nsnc12 (stereo unspecified) | ? | 1.65µM* | 0.8% | -8.1%
CC1CCCCN1CCCNC(=O)c1cc(Sc2cccc(Cl)c2)nc2ccccc12 (stereo unspecified) | . | . | . | 0.5%
CCOc1ccc(Cn2nnc(C(=O)NCc3ccc(OC)cc3)c2N)cc1 | 0.928µM* | 10.3% | ? | 3.3%
O=C(NCCC(=O)N1CCCCC1)c1ccccc1Cl | 38.8% | 27.6% | -5.1% | -26.5%
C=CCOc1c(CNc2ccc(C(=O)O)cc2)cccc1OC | 4.65µM* | 12.5% | 4.0% | -0.7%
SMILES | Pf growth 96h | Pf growth 48h | SARS PLpro yeast | Sm TGR block
Clc1ccccc1C(c1ccccc1)(c1ccccc1)n1ccnc1 | 1.44µM* | 0.642µM* | -24.4% | 10.0%
COc1ccc(N(CC(=O)NC2CCCCCC2)S(=O)(=O)c2c(C)nn(C)c2C)cc1 | ? | -24.2% | 1.3% | 3.3%
CC(C)=N/N=C1\NC(=O)C(C)S1 (stereo unspecified) | 1.17µM* | 4.65µM* | -4.5% | 0.6%
COc1cc(NC(=O)CN2C(=O)COc3ccc(S(=O)(=O)N4CCCCC4)cc32)cc(OC)c1 | 10.4µM* | ? | -0.6% | -1.2%
O=C(c1cc(-c2ccc(Br)cc2)n[nH]1)N1CCN(S(=O)(=O)c2ccc(Br)cc2)CC1 | . | . | . | -2.1%
CCOc1ccc(NC(=O)c2ccccc2NC(=O)CN(C)CC(=O)Nc2ccc(C)cc2)cc1 | ? | 10.4µM* | 1.5% | -16.6%
Cc1ccc(N(CC(=O)NCCSCc2ccco2)S(C)(=O)=O)cc1 | ? | -3.9% | 2.5% | 44.7µM*
CC(=O)OC1N=C(c2ccccc2)c2cc(C)ccc2NC1=O (stereo unspecified) | 37.8% | 2.9% | 0.0% | ?
COc1cc(-c2nc3ccccn3c2/N=C/c2ccccc2)ccc1O | -15.3% | -0.3% | -5.1% | -10.0%
Cc1cccc(C(=O)NC2CCN(C(=O)Nc3ccc(F)cc3)CC2)c1 | -14.9% | -9.7% | -2.2% | 39.8µM*
NC(=O)c1ccc(Oc2ccc(Cl)cc2)c([N+](=O)[O-])c1 | -4.3% | -2.4% | -1.5% | 10.5%
CCOC(=O)c1c[nH]c2nc(C)ccc2c1=O | 31.2% | -28.5% | 8.0% | 3.0%
CCC(C)NC(=O)CCC(=O)NNc1nc2ccccc2c2nc(C)nn12 (stereo unspecified) | 41.3% | -4.6% | 8.4% | 25.5%
CN(C)C(CNC(=O)c1cc2ccccc2o1)c1ccco1 (stereo unspecified) | . | . | -6.7% | .
CC(=O)c1cccc(NS(=O)(=O)c2c(C)n[nH]c2C)c1 | 0.0% | 15.4% | . | -27.5%
CCOC(=O)/C=C/C(=O)Nc1cccc([N+](=O)[O-])c1 | 1.6% | 0.3% | -109.9% | 0.708µM*
COC(=O)NCCOC(=O)N(O)c1ccc(Br)cc1 | ? | 9.28µM* | 3.8% | 8.1%
Cc1ccc(NC2CCCN(C(=O)c3cccc(-c4ncc[nH]4)c3)C2)cc1C (stereo unspecified) | 10.4µM* | ? | -2.1% | -23.1%
COc1ccccc1CNc1ncc(-c2ccc(F)cc2)n1C | ? | ? | -2.8% | -7.5%
Cc1cccc(NC(=S)NNC(=O)c2csc3c2CCC(C)C3)c1 (stereo unspecified) | . | 59.1% | 1.0% | -16.4%
Cc1cc(C)c(N2CCN(S(=O)(=O)N3CCCCCC3)CC2)c(C)c1 | . | 10.4µM* | -22.2% | ?
CCCN(c1ccc(C(C)C)cc1)S(=O)(=O)c1ccc2c(c1)n(C)c(=O)c(=O)n2C | . | . | . | 9.9%
COc1cc(-c2nc3n(n2)C(c2ccc(F)cc2)C2=C(CCCC2=O)N3)cc(OC)c1OC (stereo unspecified) | 60.6% | 5.22µM* | 1.9% | 13.3%
CC1CCC(NS(=O)(=O)c2ccc(Cl)nc2)CC1 (stereo unspecified) | 26.1% | 29.7% | 2.2% | -9.3%
COc1ccc(-c2[nH]c(-c3ccc(F)cc3)nc2SCC(=O)Nc2ccc(OC)c(OC)c2)cc1 | . | . | . | 5.9%
COc1ccccc1C(=O)NCCC(=O)Nc1ccc(S(=O)(=O)N2CCCC(C)C2)cc1 (stereo unspecified) | ? | 14.7µM* | -6.1% | -4.8%
